According to PubChem BioAssay AID1240 (Sanford-Burnham Center for Chemical Genomics, 2008):
Screen size: about 50,000 compounds; about 800 (1.6%) showed an effect of 50% or more. What follows is part of a selection rich in strong results, with near analogues and random picks from the rest.

These molecules were tested against Bcl-2-like protein 10 (Homo sapiens) (UniProt Q9HD36) (assay: TR3 peptide-Bcl-B binding displacers, biochemical primary FP assay, phenotype converters (AID 1240;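 also: 0% = Bcl-B with tracer peptide and DMSO and 100% = tracer peptide lacking Bcl-B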)). Details: GST-Bcl-B / FITC-TR3 peptide fluorescence polarization; stronger effect = higher value; compound at 3.75 mg/L.
Sequence of Bcl-2-like protein 10 (Homo sapiens) (Q9HD36 whole entry, looked up): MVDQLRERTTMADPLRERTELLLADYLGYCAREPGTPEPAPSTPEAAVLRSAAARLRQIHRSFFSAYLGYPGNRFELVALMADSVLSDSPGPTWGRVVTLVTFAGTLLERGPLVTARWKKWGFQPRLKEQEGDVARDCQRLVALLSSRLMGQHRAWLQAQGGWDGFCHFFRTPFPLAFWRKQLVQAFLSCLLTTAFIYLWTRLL

SMILES	displacement
COC(=O)c1c(C)oc2ccc(OCc3cccc(Br)c3)cc12	9.3%
COc1ccc(C(=O)N2CCN(c3cccc(C)c3C)CC2)cc1OC	2.4%
COc1cc(/C=c2\sc3nc4ccccc4n3c2=O)cc(I)c1OCCOc1cccc(C)c1	10.9%
O=C(COc1ccc(C=C2C(=O)NC(=O)NC2=O)cc1)NCCc1ccccc1	82.5%
O=C(CCN1C(=O)c2ccccc2C1=O)Nc1ccccc1C(=O)N1CCOCC1	10%
COc1cc(/C=C2\C=C(c3ccc(C)cc3)OC2=O)ccc1OC(C)=O	59.2%
CCOC(=O)N1CCN(S(=O)(=O)c2ccc(C)cc2)C1	10.6%
CCc1ccc(-c2csc(-c3cc4cccc(OC)c4oc3=O)n2)cc1	-23.6%
Cc1ccc(-c2nc3ccccc3o2)cc1NC(=O)c1ccc2c(c1)OCCO2	45.1%
O=C(C1=C(O)C(=O)N(c2nncs2)C1c1ccccc1F)c1cccs1 (stereo not drawn)	129%
CC1S/C(=N/N=C/c2ccccc2Cl)NC1=O (stereo not drawn)	1.2%
CC(C)(C)OC(=O)C1C(=O)CC(C)(O)C(C(=O)OC(C)(C)C)C1c1ccccc1 (stereo not drawn)	-1.3%
CN(C)c1ccnc2sc(C(=O)c3ccc(Br)cc3)c(N)c12	10%
CCOC(=O)C1=C(C)N=c2s/c(=C\c3ccc(N(C)C)o3)c(=O)n2C1c1ccc(F)cc1 (stereo not drawn)	-22.6%
CC1=C(C(=O)Nc2ccc(Cl)cc2)C(c2ccc([N+](=O)[O-])cc2)NC(=S)N1 (stereo not drawn)	4.6%
COc1ccccc1NS(=O)(=O)c1cccc2c1C(=O)c1ccccc1C2=O	3%
CCC1S/C(=N/N=C/c2ccc3c(c2)OCO3)NC1=O (stereo not drawn)	-13.8%
CCOc1ccc(NC2=C(Cl)C(=O)N(c3cccc(Cl)c3Cl)C2=O)cc1	16.3%
O=C1c2ccc(Oc3ccc4c(c3)C(=O)N(Cc3cccnc3)C4=O)cc2C(=O)N1Cc1cccnc1	-7%
COC(=O)CSc1nnc2n(-c3ccc(OC)cc3)c(=O)c3c4c(sc3n12)CCCC4	5.6%
CCC(=O)Nc1ccc(O)c(-c2nc3cc(C)c(C)cc3o2)c1	-7%
O=C(Nc1ccccc1)C1C2C3CCC(C3)C12 (stereo not drawn)	4%
COc1ccc(C2=N/C(=C/c3ccccc3OC)C(=O)N2c2ccccc2)cc1	6.4%
Cc1ccc(S(=O)(=O)N/N=C/c2ccc(-c3ccc([N+](=O)[O-])cc3Cl)o2)cc1	-9.8%
COc1ccc(/C=C2\C=C(c3ccc(Cl)cc3)OC2=O)cc1OC	147%
COC(=O)c1c(C)oc2ccc(OC(=O)c3ccc(OC)c(OC)c3)cc12	10.8%

SMILES	displacement
Cc1ccc(/C=N/NS(=O)(=O)c2ccc(C)cc2)cc1	8%
O=C1CCNc2c(Cl)cc(Cl)cc21	88.6%
CC1(C)CC(NCC(=O)OC2CCCCC2)CC(C)(C)N1	12.1%
CCc1ccccc1NC(=O)C(F)(Cl)C(F)(F)F (stereo not drawn)	-3.1%
O/N=C\c1ccc(-c2ccc(Cl)c(Cl)c2)o1	-7.3%
N#C/C(=C\c1ccc(-c2cccc(Cl)c2)o1)c1ccccc1	-6.4%
CC(=O)/C=C/c1oc2ccc([N+](=O)[O-])cc2c1-c1ccc(C)o1	80.9%
Oc1ccc(/C=N/Nc2nc3ccccc3s2)c(O)c1	11.1%
COc1cccc(/C=C2\N=C(c3ccccc3OC)OC2=O)c1	-6%
COC(=O)c1c(NC(=O)/C=C/c2ccco2)sc(C)c1C	-12.6%
COc1ccc(-c2nnc(SCC(=O)Nc3ccc(C)cc3Br)o2)cc1	14.5%
O=C1OC(c2ccccc2F)=N/C1=C\c1ccc2c(c1)OCO2	80%
COC(=O)C1C(=O)N(C)C(c2ccccc2)C1C(=O)OC (stereo not drawn)	8.4%
CCOc1ccccc1NC(=O)C1CN(S(=O)(=O)c2ccccc2)CCN1S(=O)(=O)c1ccccc1 (stereo not drawn)	11.2%
CC(NC(=O)c1cc2cc([N+](=O)[O-])ccc2oc1=O)c1ccccc1 (stereo not drawn)	12.2%
COc1ccc(C(=O)CC(Nc2ccc([N+](=O)[O-])cc2)c2ccc(Cl)cc2)cc1 (stereo not drawn)	-4.2%
Cn1c(=O)c(-c2ccccc2N)nc2cc3ccccc3cc21	33.6%
O=C(NCCN1CCOCC1)c1sc2ccccc2c1Cl	-3.6%
Cc1ccc(C)c(NC(=O)/C=C/c2ccc(C)o2)c1	10.2%
Cn1c(=O)c(N2CCCCC2)c2c3c(cccc31)C(=O)c1ccccc1-2	147%
Cc1ccc(OCC(=O)NN)c(Br)c1	-6.5%
Cc1cc([N+](=O)[O-])ccc1-c1ccc(C(=O)Nc2ccc(Cl)cn2)o1	50.1%
Nc1nc2nc(C(F)(F)C(F)(F)C(F)(F)C(F)(F)F)cc(=O)n2[nH]1	-1.7%
O=C(/C=C/c1ccc(-c2cccc([N+](=O)[O-])c2)o1)c1cc2ccccc2o1	119%
NNC(=O)CSc1nc2ccccc2n1Cc1ccccc1	-9.6%
CC(Oc1ccccc1)C(=O)NCc1cccnc1 (stereo not drawn)	3.9%

SMILES	displacement
O=C1/C(=C\c2cccc(C(F)(F)F)c2)SC(=S)N1Cc1ccccc1	11%
O=C(C1CCCC1)N1CCN(c2ccc(F)cc2)CC1	-0.9%
CCOC(=O)c1c(NC(=O)c2ccc(Cl)cc2Cl)sc(C(=O)Nc2ccccc2C)c1C	1.3%
Cc1ccccc1OCC(=O)Nc1ccc2c3c(cccc13)CC2	107%
O=C(/C=C/c1ccc(-c2ccc(Br)cc2)o1)c1ccc([N+](=O)[O-])cc1	-1.7%
O=C(CSc1nc2ccccc2o1)NCc1ccco1	-19.3%
O=C(Nc1c(C(=O)N2CCC(Cc3ccccc3)CC2)cnn1-c1ccccc1)c1ccccc1F	88.9%
CCOc1cccc(-c2cc(C(=O)N3CCc4ccccc43)c3ccccc3n2)c1	110%
C=CCc1cccc2cc(C(=O)Nc3ccc(NC(C)=O)cc3)c(=O)oc12	-13.3%
COc1ccc(-c2csc(-c3cc4cc(Cl)cc(Cl)c4oc3=O)n2)cc1	75%
O=c1/c(=C/c2cc([N+](=O)[O-])ccc2Cl)sc2nc3ccccc3n12	-7.5%
CCN1C(=O)c2cccc3c(NC(=O)c4ccc(Oc5ccccc5)cc4)ccc1c23	-14.2%
O=C(Nc1ccccn1)c1cc(-c2ccc(Cl)c(Cl)c2)nc2ccccc12	10%
CC(C)(C)NC(=O)c1cccc(C(=O)Nc2cccc(O)c2)c1	-3.2%
N#C/C(=C\c1ccc(Sc2ccccc2)o1)c1ccccc1	-14.9%
COc1ccc(Cl)cc1NC(=O)c1cc(-c2cccs2)nc2ccccc12	8.5%
C=CCN1C(=O)/C(=C\c2ccc(-c3ccc([N+](=O)[O-])cc3)o2)C(=O)NC1=S	12.1%
CSc1nc(-c2ccccc2)nc2[nH]c(-c3ccccc3)cc(=O)c12	44.4%
CCOC(=O)C(=C/C=C/c1ccccc1)C(=O)OCC	-2.3%
O=C(Nc1cccc(C(F)(F)F)c1)c1cccc(N2C(=O)c3ccccc3C2=O)c1	-5.6%
O=c1[nH]c(=O)n(-c2ccc(Cl)cc2)c(O)c1/C=C1/C=CC=N1	-46%
Cc1c(Cc2ccccc2)sc(NC(=O)c2ccc(-c3ccccc3)cc2)c1C(N)=O	-1.3%
COc1ccc(OC)c(/C=C(/C#N)C(=O)Nc2cccc(Br)c2)c1	100%
Clc1ccc(-c2noc(-c3ccc(Cl)cc3Cl)n2)cc1	4.3%
COc1ccc(/C=C2\SC(=S)N(CCCC(=O)Nc3c(C)n(C)n(-c4ccccc4)c3=O)C2=O)cc1	120%
O=C(c1ccc2nc3c4ccccc4c4ccccc4c3nc2c1)N1CCOCC1	18.3%

SMILES	displacement
COCCCNc1ccc2c3c(nc(=O)n2C)-c2ccccc2C(=O)c13	139%
c1ccc2nc3c(cc(N4CCOCC4)c4ccccc43)nc2c1	147%
Fc1cc(F)c(F)c(SCCc2ccncc2)c1F	5.9%
CC1=C(C#N)C(=O)NC(=O)/C1=C\c1ccc(-c2cccc(Cl)c2)o1	24.7%
Cc1ccc(-c2nc3s/c(=C\c4cn(-c5ccccc5)nc4-c4ccccc4)c(=O)n3n2)cc1	8.5%
O=C(Nc1ccc(N2CCOCC2)cc1)c1ccc(-c2ccc(Cl)cc2Cl)o1	-4.5%
Cc1ccc(N2C(=O)NC(=O)/C(=C\c3ccc(-c4cccc([N+](=O)[O-])c4)o3)C2=O)cc1	-5.9%
Cc1ccc(/C(O)=C/c2nc3ccccc3oc2=O)o1	116%
O=C(CSc1nc2ccccc2[nH]1)N/N=C/c1cccc(Cl)c1Cl	-5.4%
Cc1cc(/C=C2/NC(=O)NC2=O)c(C)n1-c1cccc(Cl)c1	10%
O=C1NC(=O)N(c2ccccc2)C(=O)/C1=C\c1ccc(-c2ccc([N+](=O)[O-])cc2)o1	130%
CSc1ccc(Cl)c(C(=O)Nc2ccc(Cl)cn2)c1	-39.3%
CN1CCN(c2ccc3c4c(cccc24)C(=O)c2ccccc2-3)CC1	2.9%
COc1ccc(N/C=C/C(=O)c2ccco2)cc1	11.7%
COc1ccc(C2=N/C(=C/c3ccc(F)cc3)C(=O)N2c2ccc(O)cc2)cc1	9%
COc1ccccc1CNC(=O)C/C(C)=N/NC(=O)C(=O)NC(C)C	-14.6%
O=[N+]([O-])c1ccccc1S(=O)(=O)NCc1ccc2c(c1)OCO2	-3.4%
Cc1ccc2[nH]c(C)c(CN(C)Cc3ccccc3)c(=O)c2c1	-15.8%
CN1C(=O)NC(=O)/C(=C/c2cccn2-c2cccc([N+](=O)[O-])c2)C1=O	115%
O=C(NCCNc1ccc(Cl)cc1[N+](=O)[O-])c1ccccc1F	-0.6%
COc1c(Cl)ccc(Cl)c1C(=O)NCCc1ccccc1	-18.4%
O=C(Nc1ccc(NC(=O)c2ccc(-c3ccc(Cl)cc3Cl)o2)cc1)c1ccccc1	83.5%
Cc1cccc(NC(=O)CCCN2C(=O)c3cccc4cccc(c34)C2=O)n1	0.6%
CC(=O)NC1=NC(=O)/C(=C\c2ccccc2C)S1	-6.5%
O=C(CCCN1C(=O)c2ccccc2C1=O)Nc1cccnc1	20.6%
